Source: PubChem BioAssay (NCATS)
Results filed as inconclusive are left out. Activity calls are given as the source filed them. The call rests on the fitted dose curve; in most records, active means well fitted curve in the direction sought with a large enough effect; inconclusive means small, poorly fitted or top-dose-only effect, or another doubt; inactive means no such curve, though single readings can be large or run the other way.

assay: qHTS for Inhibitors of the vitamin D receptor (VDR): Hit Validation using a Texas Red Assay (AID 602201); details: VDR coregulator binding, Texas Red fluorescence polarization, agonist-bound VDR ligand-binding domain; series mostly up to 57.1 µM
How it was run: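 Fluorescence polarization with 1.5 uM VDR-LBD, LG19078 and 7 nM Texas Red (final). After 2 hours at ambient temperature, read at Ex 595 nm/Em 615 nm.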
Potency means the concentration at half of the fitted maximal effect.

Potency, inactive:
C=CCOc1c(Br)cc(/C=C2/C(=O)ON=C2C)cc1OC
[O-]/[N+](=C\c1ccccc1)c1ccc(Br)cc1
COc1cccc(C(=O)C(C#N)=C(SC)SC)c1
O=C1NN(c2ccc(F)c(Cl)c2)C(=O)/C1=C\c1cccc(OC(=O)c2cccs2)c1
CN(C)c1ccc(C(=S)N2CCN(c3ccc([N+](=O)[O-])cc3)CC2)cc1
CN1C(=O)C(Cl)(Cl)C(=O)c2ccccc21

Potency, active:
CCOC(=O)c1c(C)oc2c1c1c(c3ccccc32)OCN(Cc2cccnc2)C1 20 µM
COC(=O)c1ccccc1NC(=O)c1nc(S(=O)(=O)Cc2ccccc2)ncc1Cl 3.16 µM
COc1ccc(C(=O)c2coc3c2C(=O)C(=O)c2ccccc2-3)cc1 5.62 µM
NS(=O)(=O)c1ccc(NC(=O)c2nc(S(=O)(=O)Cc3ccccc3F)ncc2Cl)cc1 3.16 µM
CCS(=O)(=O)c1ncc(Cl)c(C(=O)Nc2ccc(S(=O)(=O)N3CCCC(C)C3)cc2)n1 (stereo unspecified) 3.55 µM
O=S1(=O)C=C(Sc2nnc(-c3ccccc3)o2)c2ccccc21 3.16 µM
c1ccc(CCc2nn3c(Cc4ccccc4)nnc3s2)cc1 28.2 µM
O=C1/C(=C/c2cccnc2)CCC/C1=C\c1cccnc1 31.6 µM
CCCNC(=O)c1nnsc1S(=O)c1ccc(Cl)cc1 (stereo unspecified) 3.16 µM
CNc1ccc(Br)cc(C(=O)/C=C/c2cccc(Cl)c2Cl)c1=O 3.55 µM
